# Experimental data as given in PubChem BioAssay AID686979 (National Center for Advancing Translational Sciences (NCATS), 2013).
# Several values for one entry are separate records, joined by “and”; a condition that tells them apart may be missing. Identical values can stand only once. In all, about 420,000 compounds went through this assay and about 50,000 (12%) were called active. Inconclusive results (about 26%) are left out. This is one part of a sample in which actives are shown more often than they occur. Values without a mark were called inactive. Calls follow the shape of the dose curve; as a rule, active = well fitted inhibition curve with a large enough effect; inconclusive = small, poorly fitted or top-dose-only effect; inactive = flat fitted curve, though single readings scatter.
# Assay: qHTS for Inhibitors of human tyrosyl-DNA phosphodiesterase 1 (TDP1): qHTS in cells in presence of CPT; also: nearly all actives have a fitted effect of over 55% in size
# Details: chicken DT40 Tdp1-/-;hTDP1 cells + 20 nM CPT, ATP luminescence, 48 h; series mostly up to 46.2 µM; activity change, negative = growth inhibition: at the top concentration
# Procedure, shortened: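 Cell growth measured by CellTiter-Glo luminescence after a minimum 48 h, 37 C compound exposure with 20 nM CPT in Tdp1-knockout DT40 cells stably expressing hTDP1, seeded 400/well; qHTS titration format.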
# % is scaled to controls: 0 for no effect and ±100 for the full control effect; potency is read from the fitted curve at half-maximal effect.
SMILES,"activity change, negative = growth inhibition",Potency
COc1ccc2ccccc2c1CNCc1ccccn1,-4.31%,–
O=C(c1ccccc1)c1ccc(OCC(O)CN2CCCC2)cc1 (configuration not stated),-0.0362%,–
O=C(CN1C2=NCCN2c2ccccc21)c1cccs1,-13.6%,–
Cc1cc(C)cc(NC(=O)CN2C(=O)c3ccccc3C2=O)c1,11.3%,–
CCc1ccc(NC(=O)C2CCCN2S(=O)(=O)c2ccc3nc(-c4ccccc4)[nH]c3c2)cc1 (configuration not stated),–,23.1 µM (active)
CCCCNC(=O)N(O)C1N(/N=C/c2ccccc2O)C(=S)SC1(C)C (configuration not stated),-27.3%,–
Cc1cc2c(=O)n(CC(=O)NCC(=O)Nc3ccc(C(C)C)cc3)cnc2s1,1.73%,–
O=S(=O)(c1ccc(-c2ccno2)s1)N1CCCCC1,-29.3%,–
Cc1c(CCOC(=O)CC23CC4CC(CC(C)(C4)C2)C3)sc[n+]1Cc1ccc([N+](=O)[O-])cc1,–,18.4 µM (active)
O=C(C1CC1)N1N=C(c2ccc(Br)cc2)CC1(O)C(F)(F)F (configuration not stated),-23.5%,–
O=C(c1cccs1)N1CCN(Cc2ccc3c(c2)OCO3)CC1,-18.3%,–
CC(C)N(Cc1nnc(-c2ccc(Cl)cc2)o1)C(=O)C1=COCCO1,–,9.2 µM (active)
O=C(CCCCn1c(=O)[nH]c2ccccc2c1=O)NCc1ccc2c(c1)OCO2,-19.6%,–
CCc1cccc(C)c1NC(=O)COC(=O)CNC(=O)c1cccs1,12.8%,–
CCOC(=O)c1ccc(NC(=O)Cn2cc(S(=O)(=O)Cc3ccccc3F)c3ccccc32)cc1,-26.9%,–
CC(C)CNC(=O)C(=O)NCc1ccccc1,-5.58%,–
Cc1ccc(S(=O)(=O)N2CCC3(CC2)OCCO3)c(C)c1,-0.485%,–
COC(C[C@@H]1O[C@@H]1C(=O)[C@@H](C)OCc1ccccc1)OC,-25.6%,–
O=C(NC1CCCC1)C(c1ccccn1)N(C(=O)c1csnn1)C1CCCC1 (configuration not stated),-23%,–
COCc1cc(=O)n2[nH]c(C)c(-c3ccccc3)c2n1,-2.85%,–
CCOC(=O)c1ccc(NC(=O)CCS(=O)(=O)c2ccc3c(c2)oc(=O)n3C)cc1,-4.86%,–

SMILES,"activity change, negative = growth inhibition",Potency
Cc1ccc(-c2nn(-c3ccccc3)cc2C(=O)Nc2cccc(S(=O)(=O)N3CCOCC3)c2)cc1,-25.5%,–
CCOC(=O)C(C)n1cnc2scc(-c3ccc(C)c(C)c3)c2c1=O (configuration not stated),–,inactive
CC(C)(C)OC(=O)NNc1c2ccccc2nc2ccccc12,–,16.4 µM (active)
O=C(Cc1ccc(Cl)cc1)Nc1ccc2nn(-c3ccc(Cl)cc3)nc2c1,-7.92%,–
CO[C@@H]1CN(C)C(=O)c2cc(NC(=O)C3CC3)ccc2OC[C@H](C)N(C(=O)CN2CCOCC2)C[C@@H]1C,11.5%,–
CN(Cc1ccccc1)C(=O)CCS(=O)(=O)c1cc(Br)cc2c1N(C(=O)C1CC1)CC2,–,13 µM (active)
CCCOc1ccccc1-c1nc(SCCC(=O)O)n[nH]1,-8.61%,–
Cc1ccc(Cl)c(OCC(=O)N2CCc3ccccc3C2)c1,4.91%,–
Cc1ccn(CC(=O)NC2CCCN(Cc3ccccc3F)C2)n1 (configuration not stated),6.73%,–
CCN(CCCNC(=O)CSc1cc(=O)n(C)c2cc(Cl)ccc12)Cc1ccccc1,-4.12%,–
N#CCSc1nc(-c2ccccc2)nc2ccc(F)cc12,-12%,–
CNC(=S)Nc1ccc([N+](=O)[O-])cc1,-11.1%,–
Cc1ncc2c(c1CNS(=O)(=O)N(C)C)CCN(C(=O)c1ccccc1F)C2,12.2% [at 9.04 µM],–
O=C(NNC(=O)c1cc(S(=O)(=O)N2CCCCC2)ccc1Cl)c1ccccc1O,–,23.1 µM (active)
O=C(Nn1cnnc1)c1ccc([N+](=O)[O-])cc1,0.36%,–
Cc1cc(NC(=O)CSCC(=O)NC(C)c2ccccc2)no1 (configuration not stated),-4.29%,–
CC(C)(C)OC(=O)NC(Cc1ccccc1)C(=O)NC(CSC1CCCCO1)C(=O)NN (configuration not stated),-3.48%,–
CC(=O)c1c(C)[nH]c(C(=O)OCC(=O)Nc2c(C)n(C)n(-c3ccccc3)c2=O)c1C,-7.08%,–
COc1ccc(NC(=O)c2ccccc2CC[N+](=O)[O-])cc1,2.49%,–
COc1ccc(S(=O)(=O)N(CC(=O)NCc2ccco2)c2ccc(F)cc2)cc1,-11%,–
Cn1c(=O)c2c(nc(CN3CCOCC3)n2Cc2ccccc2)n(C)c1=O,-18.4%,–

SMILES,"activity change, negative = growth inhibition",Potency
CC(=O)N1CCCc2cc(S(=O)(=O)N3CCCC(C(=O)N4CCN(c5cccc(Cl)c5)CC4)C3)ccc21 (configuration not stated),–,2.31 µM (active) and 8.2 µM (active)
Cc1cccc(N(Cc2ccccc2)C(=O)c2cc(S(=O)(=O)N3CCOCC3)ccc2F)c1,–,18.4 µM (active)
COc1ccc(CCNC(=O)CSc2nc3[nH]ncc3c(=O)n2-c2cccc(C(F)(F)F)c2)cc1OC,4.43%,–
NS(=O)(=O)c1ccc(NC(=O)COC(=O)c2c3c(nc4ccccc24)/C(=C\c2ccc4c(c2)OCO4)CCC3)cc1,–,18.4 µM (active)
CCCNC(=O)C1(C)CCN1C(=O)Cc1ccc(-c2ccccc2)cc1 (configuration not stated),–,16.4 µM (active)
CC(C)CCOc1ccc(C(=O)Nc2cc(S(=O)(=O)N3CCOCC3)ccc2N2CCOCC2)cc1,–,9.2 µM (active)
O=C(Nc1cc2c3c(c1)CC(=O)N3CCC2)c1ccccc1F,12%,–
O=C(CCN1C(=O)c2ccccc2C1=O)C1=NN[C@@H]2C(=O)N(c3ccc(F)cc3)C(=O)[C@H]12,-3.2%,–
CCCC(=O)Nc1ccc2c(c1)nc1n2CCSC1,-0.992%,–
CCN(CC(=O)NCc1cccs1)C(=O)/C=C/c1ccc(C)cc1,-23.4%,–
Cc1ccc(S(=O)(=O)N(C)C)cc1NC(=O)c1ccc(-n2cncn2)c([N+](=O)[O-])c1,-3.09%,–
CC(C)(C)CC(C)(C)NCC(O)COCCOc1ccc(Br)cc1 (configuration not stated),–,5.17 µM (active)
CCOc1ccc(C(=O)NC2CCN(C(=O)Nc3ccccc3OC)CC2)cc1,-11.3%,–
COc1ccc(CCOC(=O)CNC(=O)c2ccc(Cl)cc2Cl)cc1,2.02%,–
Cc1cc(=O)oc2cc(NC(=O)C(C)Oc3ccccc3)ccc12 (configuration not stated),-3.45%,–
CCN1CCN(c2cc(C)c3cc(NC(=O)c4cc(Cl)ccc4OC)ccc3n2)CC1,–,4.61 µM (active)
COc1cc(CN2CCCN(C)CC2)c([N+](=O)[O-])cc1OC,-17.5%,–
COc1ccc(N(C(=O)c2snc(C(N)=O)c2N)C(C(=O)NC2CCCC2)c2ccco2)cc1OC (configuration not stated),5.11%,–
Cc1cccc(-c2nnc(SCC(=O)O)n2Cc2ccccc2)c1,2.29%,–
CC(=O)NC1=NN(C(C)=O)C(C)(c2ccc(Cl)s2)S1 (configuration not stated),–,6.51 µM (active)
